Screens deposited in PubChem by several laboratories.
TIM10 inh: TIM10 yeast growth inhibition | inhibition, % at 10 µM | S. cerevisiae TIM10 strain growth, BacTiter-Glo luminescence, 24 h | AID 463195 | hit rate 1.4% among 330,000;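 active means inhibition of 40% or more at the single tested concentration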;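 further: wild-type TIM10 isogenic control strain grown at permissive 25 °C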
PfHsp90 yeast 2: inhibits growth of yeast expressing Plasmodium falciparum Hsp90; S. cerevisiae expressing PfHsp90, BacTiter-Glo ATP, 48 h; yeast lacking PDR1 and PDR3 efflux regulators; inhibition, % at 9.4 µM; hit rate 0.32% among 310,000; AID 504621;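 active means every replicate shows inhibition above about 80%, whatever the replicate mean, limit read from the data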;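 further: 0% = DMSO neutral controls and 100% = 20 µM radicicol positive controls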
tim10-1 inh: tim10-1 yeast growth inhibition | S. cerevisiae tim10-1 ts strain growth, BacTiter-Glo, 24 h | inhibition, % at 20 µM | hit rate 2.2% among 330,000 | AID 463190;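 active means inhibition of at least 40%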;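 further: mutant grown at 25 °C; 0% = DMSO wells with yeast and 100% = wells holding no yeast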
V-ATPase pHluor: yeast V-ATPase proton transport regulation by pHLuorin; S. cerevisiae, pHLuorin cytosolic pH fluorescence; response, % at 10 µM; hit rate 0.37% among 350,000; in the data active means response mostly above about 7.3%, no sharp cut-off; inactive means mostly below about 5.4%; further: actives read high
tim23-1 inh: inhibits growth of tim23-1 mutant yeast | S. cerevisiae tim23-1 growth, BacTiter-Glo luminescence, 24 h | inhibition, % at 20 µM | hit rate 1.3% among 330,000 | AID 463212;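 active means growth inhibition of the mutant yeast at or above 50%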;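 further: temperature-sensitive mutant grown at 25 °C; plate controls were DMSO-treated mutant yeast for no effect and medium wells lacking yeast for full effect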
tim23-1 confirm: confirmation of tim23-1 mutant yeast growth inhibitors; shares compounds with tim23-1 inh; S. cerevisiae tim23-1 growth, BacTiter-Glo luminescence, 24 h; hit rate 83% among 4,400; inhibition, % at 20 µM;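 active means inhibition above about 39% in either of two replicate wells at 20 µM, limit read from the data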;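 further: temperature-sensitive tim23-1 mutant grown at 25 °C; 0% = DMSO wells with yeast and 100% = medium wells without yeast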
Starred values were filed as active, the others as inactive; · = no result given. Sampled rows, rich in hits. Any-hit rate of the full collection: about 3.7%.

SMILES	TIM10 inh	PfHsp90 yeast 2	tim10-1 inh	V-ATPase pHluor	tim23-1 inh	tim23-1 confirm
COc1ccc(C(=O)Nc2ccccc2C(=O)NCc2cccnc2)cc1OC	8.4	-1.9	-1.2	2.7	4.1	·
Cc1nn(C(C)(C)C)c(OC(=O)c2ccc3c(c2)OCO3)c1Sc1ccccc1	29.0	12.3	20.1	2.2	25.5	·
COC1=CC(=O)c2ccccc2C1=O	24.9	-2.9	38.1	-1.1	77.6*	78.6*
COc1ccccc1N1CCN(CC(=O)Nc2cc(C)nn2-c2nc(C)cc(C)n2)CC1	·	-26.7	·	-109.8	·	·
CCOc1ncccc1C(=O)Nc1ccc(S(=O)(=O)N2CC(C)CC(C)C2)cc1 (stereo not given)	-6.4	15.9	6.5	-1.2	7.3	·
Cc1ccc(-c2nn(-c3ccccc3)cc2C=C2C(=O)CC(C)(C)CC2=O)cc1	37.0	8.6	30.9	1.6	65.6*	51.0*
O=C(COc1ccc2ccccc2c1Br)Nc1cccnc1	21.4	-17.0	29.6	-0.4	51.7*	22.3
c1ccc(-c2sc3ccccc3c2-c2ccc(OCCN3CCCC3)cc2)cc1	-8.5	17.2	-1.0	-0.4	60.8*	42.4*
CC1=NN(c2ccccc2)C(=O)/C1=C/c1c(O)n(-c2ccc(F)c(Cl)c2)[nH]c1=O	33.5	·	34.7	·	58.3*	43.0*
COC(=O)c1ccc(-n2c(C)cc(C(=O)CCl)c2C)cc1	33.2	-71.1	7.4	-1.1	52.4*	30.1
O=S(=O)(CCSc1ccccn1)c1nc2ccccc2s1	23.5	-113.5	22.7	1.9	55.3*	48.9*
Brc1ccc(N=NNc2ccccc2)cc1	14.8	-9.8	31.4	-3.0	32.6	·
O=C(Nc1ccc(-c2nc3ncccc3o2)cc1)c1ccc([N+](=O)[O-])o1	36.0	-7.7	27.1	-1.9	64.8*	82.6*
C/C(N)=C(/C#N)C(=O)CSc1nc2ccccc2c(=O)n1Cc1ccc(C)cc1	18.5	-7.9	29.2	8.8	57.2*	34.9
O=C(NC(=S)N1CCCCC1CO)c1cccs1 (stereo not given)	0.9	·	8.1	-2.8	9.5	·
Cc1ccc(Nc2nc(Cl)c(C=O)s2)cc1Cl	39.0	-17.3	25.3	-2.3	66.9*	70.8*
Cc1ccc(CC(=O)NCCC(=O)O)cc1	6.0	0.5	-6.1	0.9	22.9	·
CN1/C(=C\C(=O)c2cccs2)C(C)(C)c2ccccc21	-2.1	9.8	27.0	-2.4	33.0	·
N#Cc1ccc(-c2nc3cc(Cl)ccc3c(=O)n2O)cc1	27.7	4.3	28.1	-4.6	50.4*	55.6*
COc1ccc(C(=O)CC(=O)Nc2ccc([N+](=O)[O-])cc2)cc1	35.1	-11.2	13.0	5.5	63.7*	73.7*
CCCCN(Cc1cc2cc(OC)ccc2[nH]c1=O)C(=O)c1ccccn1	-5.4	5.8	1.4	-4.0	-2.9	·
CN[C@H]1C[C@H]2c3[nH]c4ccccc4c3CCN2C(=O)[C@H]1[C@H](C)O	·	·	·	-1.5	·	·
CCOc1ccccc1C(=O)N/N=C/c1coc2ccc(C)cc2c1=O	18.0	-0.9	27.5	6.0	63.7*	65.7*
COc1ccccc1C(=O)NCCC(=O)N(C)CC(=O)Nc1c(Cl)cccc1Cl	4.0	10.5	-7.2	-6.2	-2.0	·
O=C(COC(=O)c1ccc(O)cc1)c1ccc2c(c1)OCCO2	-16.6	·	-17.0	1.0	59.8*	22.1
SMILES	TIM10 inh	PfHsp90 yeast 2	tim10-1 inh	V-ATPase pHluor	tim23-1 inh	tim23-1 confirm
COc1ccccc1N(C)S(=O)(=O)c1ccc(C(=O)N2CCCC(C(F)(F)F)C2)cc1 (stereo not given)	-5.3	·	10.0	-1.2	14.6	·
Nc1ccn([C@@H]2O[C@H](CNCc3ccc(OCC(=O)Nc4nccs4)cc3)[C@@H](O)[C@H]2O)c(=O)n1	·	·	·	-0.1	·	·
S=C1CCC(c2ccc(Cl)cc2)=NN1c1ccccc1	36.7	3.7	33.8	-0.8	50.5*	33.9
CN(Cc1cn(Cc2ccccc2)nc1-c1ccc2c(c1)OCO2)Cc1nccn1C	1.4	-2.0	-0.8	-2.1	-8.1	·
Nc1cccc(-c2nc3ccc(C(=O)c4ccccc4)cc3[nH]2)c1	21.4	3.3	4.2	-1.2	54.6*	55.8*
COc1ccc(N(C(=O)CNC(=O)c2cccs2)C(C(=O)NC2CCCC2)c2cccnc2)cc1 (stereo not given)	11.7	-6.7	7.0	-2.2	50.0*	13.8
N#C/C(=C\c1ccc(OCc2ccccc2)cc1)C(N)=O	6.1	8.8	33.9	3.4	62.6*	52.0*
Cc1ccc(NC(=O)N2C3CCCC2CC(NC(=O)C2CC2)C3)cc1 (stereo not given)	-12.1	10.0	7.9	-1.4	6.1	·
OCc1cn(-c2ccccc2)nc1-c1ccc(Br)cc1	-2.8	-13.9	-6.6	5.2	66.7*	28.2
S=C(Nc1ccc(Nc2ccccc2)cc1)Nc1ccccn1	30.8	-22.0	25.6	-1.4	51.6*	27.1
c1ccc(-c2csc(Nc3ccccn3)n2)cc1	1.1	-19.2	9.6	1.2	50.4*	29.3
CC(C)Cc1nn2c(=O)cc(COc3ccc(NC(=O)c4ccco4)cc3)nc2s1	16.9	5.5	18.5	3.2	8.5	·
COc1ccc(CCN(/C=C2\Sc3ccccc3C2=O)C(C)=O)cc1OC	20.9	·	14.9	-0.8	50.4*	51.9*
CCOCCn1ccc2c(OCC(=O)Nc3ccc(OC)c(OC)c3)cccc2c1=O	4.5	·	12.2	-1.2	54.3*	5.4
CC1=C(C(=O)OC(C)C)C(c2cncc(-c3ccc(F)cc3)c2)C(C#N)=C(N)O1 (stereo not given)	35.4	0.8	33.8	1.6	50.4*	37.5
COc1ccc(CCN2C(=O)C3C4CC(C5C(C(=O)NN)=NOC45)C3C2=O)cc1OC (stereo not given)	-1.3	·	10.0	-3.6	14.0	·
CCOCCCNC(=S)N1CCN(c2nc(-c3ccc(F)cc3)cs2)CC1	10.1	5.3	26.6	-3.5	40.0	·
CC(C)CCN1C(=O)c2cccc3c(N)ccc(c23)C1=O	14.0	-6.0	39.3	-3.1	64.9*	46.8*
CC(=O)COc1cccc2ccc(/C=C/c3ccc(Br)s3)nc12	28.0	4.7	23.6	-3.6	54.8*	45.5*
COc1cccc(-c2sc3ccccc3c2-c2ccc(OCCN3CCCCC3)cc2)c1	6.9	29.0	-31.5	6.1	70.4*	-11.8
CCCCN(C(=O)c1ccc2c(c1)OCCO2)c1c(N)n(CC(C)C)c(=O)[nH]c1=O	6.0	·	12.0	-2.2	57.6*	58.0*
COC(=O)C1C/C(=N/NS(=O)(=O)c2ccc(C)cc2)CS1 (stereo not given)	-1.0	7.9	-11.8	0.6	-12.1	·
